# Values without a mark were called inactive. Inconclusive results are not listed. Where a call stands in place of a potency, no number is given. Calls of active or inactive are those of the source. Calls follow the shape of the dose curve; as a rule, active = well fitted curve in the direction sought with a large enough effect in the repeat runs; inconclusive = weak or mixed curves; inactive = no such curve, though single readings can be large; an effect the other way counts as inactive or inconclusive.
# Legend:
# [1] = qHTS RealTime-Glo MT Cell Viability Assay in HepG2 cells - 32 hour (AID 1224877); also: nearly all actives have a fitted effect of over 55% in size
# How it was run: (§1)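 qHTS, HepG2, 600 cells/well, RealTime-Glo (NanoLuc + prosubstrate) added with cells; 5 h preincubation; DMSO compound addition; 37 C; luminescence at 0/8/16/24/32/40 h.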
# [2] = A CellTox Green Cytotoxicity Assay to monitor cytotoxicity in HepG2 cells - 24 hour (AID 1224878); also: nearly all actives have a fitted effect of over 45% in size; also: potency is read from the fitted curve at half-maximal effect
# How it was run: (§2)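 HepG2, 600 cells/well premixed w/ CellTox Green; 5 h settle, 37 C/5% CO2; pintool cpd add (DMSO); 37 C, 40 h; fluorescence read at 0, 8, 16, 24, 32, 40 h.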
# [3] = A CellTox Green Cytotoxicity Assay to monitor cytotoxicity in HepG2 cells - 40 hour (AID 1224879); also: nearly all actives have a fitted effect of over 40% in size; also: potency is read from the fitted curve at half-maximal effect
# How it was run: as §2
# [4] = qHTS RealTime-Glo MT Cell Viability Assay in HEK293 cells - 0 hour (AID 1224880); also: top concentration of the series differs between compounds; nearly all actives have a fitted effect of over 45% in size
# How it was run: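 Luminescence readout at each listed time point; HEK293, 600 cells/well, RealTime-Glo MT reagent added with cells; compounds pinned (23 nL in DMSO) after 5 h at 37 C; continuous culture at 37 C.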
# [5] = A CellTox Green Cytotoxicity Assay to monitor cytotoxicity in HEK293 cells - 32 hour (AID 1224881); also: nearly all actives have a fitted effect of over 40% in size
# How it was run: (§3)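 Read-out: fluorescence of a cell-impermeant cyanine dye staining DNA of dead cells, proportional to cytotoxicity. HEK293, 600 cells/well with reagent, compound (23 nL DMSO) added after 5 h; reads at 0, 8, 16, 24, 32, 40 h.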
# [6] = A CellTox Green Cytotoxicity Assay to monitor cytotoxicity in HepG2 cells - 32 hour (AID 1224883); also: nearly all actives have a fitted effect of over 50% in size
# How it was run: as §2
# [7] = A CellTox Green Cytotoxicity Assay to monitor cytotoxicity in HEK293 cells - 8 hour (AID 1224884); also: nearly all actives have a fitted effect of over 35% in size
# How it was run: as §3
# [8] = qHTS RealTime-Glo MT Cell Viability Assay in HepG2 cells - 16 hour (AID 1224885); also: nearly all actives have a fitted effect of over 50% in size
# How it was run: as §1
# [9] = A CellTox Green Cytotoxicity Assay to monitor cytotoxicity in HepG2 cells - 0 hour (AID 1224882); also: nearly all actives have a fitted effect of over 35% in size
# How it was run: as §2
structure (smiles),measurement,setting,value
C[N+](C)(C)CC(O)CCl (stereo not given),outcome,[1],inactive
same,Potency,[2],inactive
same,Potency,[3],inactive
same,outcome,[4],inactive
same,Potency,[5],inactive
same,Potency,[6],inactive
same,Potency,[7],inactive
same,outcome,[8],inactive
O=[Si]=O,outcome,[1],inactive
same,Potency,[2],inactive
same,Potency,[3],inactive
same,outcome,[4],inactive
same,Potency,[5],inactive
same,Potency,[9],inactive
same,Potency,[7],inactive
same,outcome,[8],inactive
Cc1ccc2c(c1)c1c3n2CCNC3CCC1 (stereo not given),outcome,[1],inactive
same,Potency,[2],inactive
same,Potency,[3],inactive
same,Potency,[5],inactive
same,Potency,[9],inactive
same,Potency,[6],inactive
same,Potency,[7],inactive
Nc1ccc(/C=C/c2ccc(N)cc2S(=O)(=O)O)c(S(=O)(=O)O)c1,"activity change, negative = cytotoxic",[1],-0.0646% [at 0.29 µM]
same,cytotoxicity,[2],-13.6% [at 0.29 µM]
same,cytotoxicity increase,[3],-16.8% [at 0.29 µM]
same,"activity change, negative = cytotoxicity",[4],3.48% [at 0.29 µM]
same,cytotoxicity increase,[5],-0.592% [at 0.29 µM]
same,cytotoxicity increase,[6],-15.7% [at 0.29 µM]
same,cytotoxicity increase,[7],0.921% [at 0.29 µM]
same,"activity change, negative = cytotoxic",[8],4.55% [at 0.29 µM]
O=S(=O)(O)c1cc(O)ccc1O,outcome,[1],inactive
same,outcome,[4],inactive
same,Potency,[5],inactive
same,Potency,[9],inactive
same,Potency,[7],inactive
same,outcome,[8],inactive
CC(C)COC(=O)/C=C/c1ccccc1,outcome,[1],inactive
same,outcome,[4],inactive
same,Potency,[9],inactive
same,Potency,[7],inactive
same,outcome,[8],inactive
C=CCCCCCCCCCCC,"activity change, negative = cytotoxic",[1],-0.401% [at 6.97 µM]
same,cytotoxicity,[2],0.49% [at 6.97 µM]
same,cytotoxicity increase,[3],1.74% [at 6.97 µM]
same,"activity change, negative = cytotoxicity",[4],4.11% [at 6.97 µM]
same,cytotoxicity increase,[5],-0.213% [at 6.97 µM]
same,cytotoxicity,[9],1.75% [at 6.97 µM]
same,cytotoxicity increase,[6],1.86% [at 6.97 µM]
same,cytotoxicity increase,[7],2.18% [at 6.97 µM]
same,"activity change, negative = cytotoxic",[8],-0.787% [at 6.97 µM]
CNCc1ccccc1,outcome,[1],inactive
same,Potency,[2],inactive
same,Potency,[3],inactive
same,outcome,[4],inactive
same,Potency,[5],inactive
same,Potency,[6],inactive
same,Potency,[7],inactive
same,outcome,[8],inactive
C=C(C)C(=O)OC1CC(C)CC(C)(C)C1 (stereo not given),outcome,[1],inactive
same,Potency,[2],inactive
same,outcome,[4],inactive
same,Potency,[5],inactive
same,Potency,[9],inactive
same,Potency,[7],inactive
same,outcome,[8],inactive
CNC(=O)C(c1ccccc1)c1ccccc1,outcome,[1],inactive
same,Potency,[5],inactive
same,Potency,[9],inactive
same,Potency,[7],inactive
Nc1c(NC/C=C\COc2cc(CN3CCCCC3)ccn2)c(=O)c1=O,"activity change, negative = cytotoxic",[1],0.449% [at 15.8 µM]
same,cytotoxicity,[2],-15.2% [at 15.8 µM]
same,cytotoxicity increase,[3],-13.3% [at 15.8 µM]
same,"activity change, negative = cytotoxicity",[4],11.6% [at 15.8 µM]
same,cytotoxicity increase,[5],6.07% [at 15.8 µM]
same,cytotoxicity,[9],-10.4% [at 15.8 µM]
same,cytotoxicity increase,[6],-13.1% [at 15.8 µM]
same,cytotoxicity increase,[7],3.26% [at 15.8 µM]
same,"activity change, negative = cytotoxic",[8],3.45% [at 15.8 µM]
CCCO,outcome,[1],inactive
same,Potency,[5],inactive
same,Potency,[9],inactive
same,Potency,[7],inactive
same,outcome,[8],inactive
Oc1ccccc1Cc1ccccc1O,outcome,[1],inactive
same,outcome,[4],inactive
same,Potency,[5],inactive
same,Potency,[9],inactive
same,Potency,[7],inactive
same,outcome,[8],inactive
O=C1CC[C@H](C(=O)N2CCCCC2)N1,outcome,[1],inactive
same,Potency,[2],inactive
same,Potency,[3],inactive
same,Potency,[5],inactive
same,Potency,[9],inactive
same,Potency,[6],inactive
same,Potency,[7],inactive
same,outcome,[8],inactive
CO[Si](CCCCl)(OC)OC,outcome,[1],inactive
same,Potency,[2],inactive
same,Potency,[3],inactive
same,outcome,[4],inactive
same,Potency,[5],inactive
same,Potency,[9],inactive
same,Potency,[6],inactive
same,Potency,[7],inactive
same,outcome,[8],inactive
O=P(O)(O)OCC(O)CO (stereo not given),outcome,[1],inactive
same,Potency,[2],inactive
same,Potency,[3],inactive
same,outcome,[4],inactive
same,Potency,[5],inactive
same,Potency,[9],inactive
same,Potency,[7],inactive
same,outcome,[8],inactive
NS(=O)(=O)c1cc2c(cc1Cl)NC(CC1CCCC1)NS2(=O)=O (stereo not given),outcome,[1],inactive
same,Potency,[3],inactive
same,Potency,[5],inactive
same,Potency,[7],inactive
C=CCOc1cc(Cl)ccc1C(=O)NCCN(CC)CC,outcome,[1],inactive
same,Potency,[2],inactive
same,Potency,[3],inactive
same,outcome,[4],inactive
same,Potency,[9],inactive
same,Potency,[6],inactive
same,Potency,[7],inactive
same,outcome,[8],inactive
O=S(=O)(O)SSS(=O)(=O)O,outcome,[1],inactive
same,Potency,[2],inactive
same,Potency,[3],inactive
same,outcome,[4],inactive
same,Potency,[5],inactive
same,Potency,[6],inactive
same,Potency,[7],inactive
same,outcome,[8],inactive
CCCCCN(CCCOC)C(=O)C(CCC(=O)O)NC(=O)c1ccc(Cl)c(Cl)c1 (stereo not given),outcome,[1],inactive
same,outcome,[4],inactive
same,Potency,[5],inactive
same,Potency,[7],inactive
same,outcome,[8],inactive
C[CH2][Ge]([Cl])([CH2]C)[CH2]C,outcome,[1],inactive
same,Potency,[2],inactive
same,Potency,[3],inactive
same,outcome,[4],inactive
same,Potency,[5],inactive
same,Potency,[6],inactive
same,Potency,[7],inactive
Cc1nc(C)nc(N2C[C@@H](C)N(c3ccnc([C@@H](C)O)n3)[C@@H](C)C2)n1,outcome,[1],inactive
same,Potency,[2],inactive
same,Potency,[3],inactive
same,outcome,[4],inactive
same,Potency,[5],inactive
same,Potency,[9],inactive
same,Potency,[6],inactive
same,Potency,[7],inactive
same,outcome,[8],inactive
NC(=O)NC(=O)Cc1ccccc1,outcome,[1],inactive
same,Potency,[2],inactive
same,Potency,[3],inactive
same,Potency,[5],inactive
same,Potency,[9],inactive
same,Potency,[6],inactive
same,Potency,[7],inactive
same,outcome,[8],inactive
Cc1ccccc1C(=O)N1CC/C(=N\OS(=O)(=O)O)c2ccc(Cl)cc21,outcome,[1],inactive
same,Potency,[2],26.8 µM (active)
same,Potency,[3],23.9 µM (active)
same,outcome,[4],inactive
same,Potency,[5],inactive
same,Potency,[7],inactive
COc1ccc(N=Nc2cc(C)c(N=Nc3ccc(S(=O)(=O)O)cc3)cc2OC)cc1,outcome,[1],inactive
same,Potency,[2],inactive
same,Potency,[3],inactive
same,Potency,[5],inactive
same,Potency,[9],inactive
same,Potency,[7],inactive
O=C(O)c1c(Cl)ccc(Cl)c1Cl,outcome,[1],inactive
same,Potency,[2],inactive
same,Potency,[3],inactive
same,outcome,[4],inactive
same,Potency,[5],inactive
same,Potency,[9],inactive
same,Potency,[7],inactive
same,outcome,[8],inactive
Nc1ccnc(=O)[nH]1,outcome,[1],inactive
same,Potency,[2],inactive
same,Potency,[3],inactive
same,outcome,[4],inactive
same,Potency,[5],inactive
same,Potency,[6],inactive
same,outcome,[8],inactive
O=C(O)CCNC(=O)c1ccccc1,outcome,[1],inactive
same,Potency,[2],inactive
same,Potency,[3],inactive
same,outcome,[4],inactive
same,Potency,[5],inactive
same,Potency,[9],inactive
same,Potency,[6],inactive
same,Potency,[7],inactive
same,outcome,[8],inactive
CCNC(=O)NCCCOc1cccc(CN2CCCCC2)c1,outcome,[1],inactive
same,Potency,[3],26.8 µM (active)
same,Potency,[5],inactive
same,Potency,[9],inactive
same,Potency,[7],inactive
